Data taken from ChEMBL document CHEMBL1201862, “PubChem BioAssay data set” (2004).
About 2,100 (0.53%) of roughly 400,000 compounds were called active. Roughly 14% stayed inconclusive and do not appear here. The sample holds actives, similar compounds and a random draw of the others, so the mix is not that of the screen. How the calls were made is not given here.

These compounds were tested against Ataxin-2 (Homo sapiens) (UniProt Q99700) (assay: qHTS for Inhibitors of ATXN expression.).
Format: functional

Chain of Ataxin-2 (Homo sapiens) (Q99700 whole entry): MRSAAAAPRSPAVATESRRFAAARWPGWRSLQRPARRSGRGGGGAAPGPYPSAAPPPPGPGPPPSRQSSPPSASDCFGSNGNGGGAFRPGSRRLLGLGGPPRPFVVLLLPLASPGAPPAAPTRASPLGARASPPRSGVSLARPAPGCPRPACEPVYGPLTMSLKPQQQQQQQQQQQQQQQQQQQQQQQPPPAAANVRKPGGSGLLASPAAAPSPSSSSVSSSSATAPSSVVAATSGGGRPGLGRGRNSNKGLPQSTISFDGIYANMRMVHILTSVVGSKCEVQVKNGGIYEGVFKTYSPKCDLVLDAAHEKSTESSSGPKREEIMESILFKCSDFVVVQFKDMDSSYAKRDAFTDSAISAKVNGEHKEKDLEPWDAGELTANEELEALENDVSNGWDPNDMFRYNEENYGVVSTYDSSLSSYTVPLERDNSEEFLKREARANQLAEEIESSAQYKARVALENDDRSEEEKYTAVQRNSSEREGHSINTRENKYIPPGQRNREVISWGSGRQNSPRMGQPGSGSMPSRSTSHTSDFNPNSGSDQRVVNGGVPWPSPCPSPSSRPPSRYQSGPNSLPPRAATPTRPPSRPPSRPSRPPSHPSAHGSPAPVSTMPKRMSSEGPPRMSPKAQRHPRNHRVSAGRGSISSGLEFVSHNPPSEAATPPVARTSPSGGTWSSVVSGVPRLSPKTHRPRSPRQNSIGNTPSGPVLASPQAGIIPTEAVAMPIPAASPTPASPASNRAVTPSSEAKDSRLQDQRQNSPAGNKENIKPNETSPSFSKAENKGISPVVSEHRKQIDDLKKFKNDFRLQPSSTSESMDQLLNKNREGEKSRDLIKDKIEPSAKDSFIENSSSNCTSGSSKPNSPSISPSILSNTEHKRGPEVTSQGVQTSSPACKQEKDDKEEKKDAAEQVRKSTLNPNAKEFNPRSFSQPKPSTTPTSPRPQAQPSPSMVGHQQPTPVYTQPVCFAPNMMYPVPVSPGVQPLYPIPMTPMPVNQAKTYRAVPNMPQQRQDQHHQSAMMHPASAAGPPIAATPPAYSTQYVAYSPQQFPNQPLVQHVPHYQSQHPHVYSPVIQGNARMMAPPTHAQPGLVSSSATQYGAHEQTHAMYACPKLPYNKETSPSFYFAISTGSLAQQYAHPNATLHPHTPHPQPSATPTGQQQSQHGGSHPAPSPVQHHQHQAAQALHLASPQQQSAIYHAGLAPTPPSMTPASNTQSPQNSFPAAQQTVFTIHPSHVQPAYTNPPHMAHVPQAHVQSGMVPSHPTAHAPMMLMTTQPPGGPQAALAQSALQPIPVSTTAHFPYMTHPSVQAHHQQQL

Compound | Potency
CCn1cc(CN2CCCC(CNS(=O)(=O)c3cccc4cccnc34)C2)cn1 (stereo unspecified) | 3.16 µM (active)
Fc1ccc(CN2CCN(c3ncccn3)CC2)c(F)c1 | inactive
CC(=O)Nc1cc(-c2ccc(N3CCN(C)CC3)cc2)cn2c(-c3ccc(F)c(Cl)c3)cnc12 | 35.5 µM (active)
O=C(NC1=NCCS1)c1cc(-c2ccc(-c3ccccc3)cc2)nc2ccccc12 | inactive
CC(=O)NNC(=O)c1sc(=S)n2c1[nH]c(=O)c1sccc12 | inactive
C=CCOc1ccc(/C=N\NC(N)=S)cc1 | 22.4 µM (active)
COc1cc(CNC(C)c2ccccc2)cc(Br)c1OCc1ccc(F)cc1 (stereo unspecified) | 39.8 µM (active)
COc1cc(/C=C2\C(=N)N3N=C(CC(=O)N4CCCCC4)SC3=NC2=O)ccc1O | inactive
COc1ccc(C2CC(c3ccncc3)=NN2c2ccc(S(N)(=O)=O)cc2)cc1 (stereo unspecified) | inactive
COc1cc(/C=C(\C#N)c2nc3ccccc3[nH]2)cc(Br)c1OCc1ccccc1 | inactive
CN(C)CCCNC(=O)c1cc2sc3ccccc3c2s1 | inactive
CN(C)CC(O)CN(c1ccccc1)c1ccccc1 (stereo unspecified) | inactive
C/N=c1\scc(-c2ccc(OC)cc2)n1/N=C(\C)c1cccnc1 | inactive
COc1ccc(/C=C2\SC(=S)N(CCCC(=O)Nc3cc(C)on3)C2=O)cc1OC | inactive
O=c1c2ccccc2nc(-c2ccccc2)n1O | inactive
Cc1cccc(C2=NN(c3ccccc3)[C@H](CO)[C@H]2c2ccc(Cl)cc2)c1 | inactive
O=C(Nc1ccc2cccnc2c1)c1ccc(Br)cc1 | inactive
CCCCCCSc1ccc(-c2nc3cnccn3c2NCCCC)cc1 | inactive
COc1ccc(CCNC(=O)CSc2cn(CCNC(=O)c3cccc(C(F)(F)F)c3)c3ccccc23)cc1OC | 22.4 µM (active)
COc1ccc(CN2C(=O)c3cccnc3C2=O)cc1S(=O)(=O)NCc1ccc(C)o1 | inactive
CCCn1c(=N)c(C#N)cc2c(=O)n3ccccc3nc21 | inactive
CCCn1c(N)c(C(=O)CSc2nc3ccccc3s2)c(=O)[nH]c1=O | inactive
CCCn1c(=N)c(C(=O)NCc2cccnc2)cc2c(=O)n3ccccc3nc21 | inactive
NC(=O)c1cc2ccc(O)cc2o/c1=N\Cc1ccccc1 | inactive
CN(C)c1ccc(/C=C/c2ccc3c4ccccc4ccc3[n+]2-c2ccccc2)cc1 | 11.9 µM (active)
OCCNc1nc(-c2ccccc2)c2cc(Cl)ccc2n1 | inactive

Compound | Potency
Cc1nnc(Sc2cc(NCCCO)c([N+](=O)[O-])c3nonc23)s1 | 21.2 µM (active)
N#CC(=C(O)COC(=O)CCC1CCCCC1)c1nc2ccccc2[nH]1 | 39.8 µM (active)
N#CCC(=O)N/N=C/c1cc(-c2ccccc2)n(-c2ccc(Cl)cc2)c1-c1ccccc1 | inactive
Cc1cccn2c(=O)c(C=C(C#N)C#N)c(N3CCN(c4ccccc4)CC3)nc12 | inactive
COc1ccc(-c2cc(=O)oc3cc(OC(=O)C4CCCCC4)ccc23)cc1 | inactive
C/C(=N\NC(=O)c1ccc(C(=O)N/N=C(\C)c2ccco2)o1)c1ccco1 | inactive
Cc1csc(NC(=O)c2sc3nc(-c4cccs4)ccc3c2N)n1 | inactive
CSCCC(NC(=O)/C(=C/c1ccc2c(c1)OCO2)NC(=O)c1cccc([N+](=O)[O-])c1)C(=O)O (stereo unspecified) | inactive
COc1cccc(C(=O)/C=C2\Sc3ccccc3N2C)c1 | inactive
CC(NC(=O)OC(C)(C)C)C(=O)Oc1ccc2ccc(=O)oc2c1 (stereo unspecified) | inactive
Nc1nnnn1/N=C/c1cc(Cl)ccc1O | inactive
O=C(Nc1ccc(Cl)c(S(=O)(=O)N2CCOCC2)c1)c1ccc(OCC2CCCO2)cc1 (stereo unspecified) | 11.2 µM (active)
CCCCn1c(OC(=S)N(CC)CC)cc(C)nc1=S | 35.5 µM (active)
Cc1c(Cc2ccccc2)sc(/N=C/c2ccc3ccccc3c2)c1C(N)=O | inactive
COc1ccc(-n2nc(C#N)c(Cl)cc2=O)cc1 | 39.8 µM (active)
Cc1ccccc1N(C(=O)c1snc(C(N)=O)c1N)C(C(=O)NCC1CCCO1)c1ccc(F)cc1 (stereo unspecified) | inactive
C[C@@H]1CCCCO[C@@H](CN(C)CC2CCCCC2)[C@@H](C)CN([C@H](C)CO)C(=O)c2cc(NS(=O)(=O)c3ccc(Cl)cc3)ccc2O1 | 31.6 µM (active)
Cc1cc(C)nc(OC(C(=O)O)C(OCCc2ccccc2)(c2ccc(F)cc2)c2ccc(F)cc2)n1 (stereo unspecified) | inactive
CC(=O)c1c(C)[nH]c(C(=O)COC(=O)COc2ccccc2F)c1C | inactive
C=CCNC(=O)/C(C#N)=C/c1c(N2CC(C)OC(C)C2)nc2ccccn2c1=O (stereo unspecified) | inactive
Cc1nc2ccccc2c2oc(C(=O)NCC3COc4ccccc4O3)cc12 (stereo unspecified) | 35.5 µM (active)
Cc1ccc(CC2(C)C(=O)Nc3ccc(OC(F)(F)F)cc32)cc1 (stereo unspecified) | 39.8 µM (active)
CCCCc1c(-c2cccc(Cl)c2)ncn1CCc1ccccc1OC | 31.6 µM (active)
COC(=O)c1cc2nc(-c3ccc(C)cc3)cc(C(F)(F)F)n2n1 | inactive
COc1ccc2cc3cc(C(=O)Nc4ccc5c(c4)OCO5)oc3nc2c1 | 22.4 µM (active)
Cn1c2ccccc2c(=O)c2ccc(F)cc21 | inactive

Compound | Potency
C=CC[C@@H](Cc1ccc(F)cc1)C(=O)OC[C@@H]1CCCN1C(=O)[C@H](CC=C)CC(=O)N[C@H](CO)Cc1ccccc1 | 39.8 µM (active)
COc1ccc(-c2c(C)c3ccc(O)c(CN4CCN(C)CC4)c3oc2=O)cc1OC | inactive
CN(C)Cc1c(O)ccc2c3c(c(=O)oc12)CCCCC3 | inactive
CN(C)c1ccc(/C=C/C=N/Nc2nc(N3CCOCC3)nc(N3CCOCC3)n2)cc1 | inactive
C=CCN(CC=C)C(=O)c1ccc(OC2CCN(S(=O)(=O)N(C)C)CC2)cc1 | inactive
CCCCc1c(-c2cccc(OC)c2)ncn1CCc1ccccc1OC | 39.8 µM (active)
COc1ccc(C(=O)NCCNc2nc3ccc(C)cc3cc2C#N)cc1OC | inactive
Cc1ccc(C(=O)N2CCN(Cc3ccc4c(c3)OCO4)CC2)cc1S(=O)(=O)N1CCOCC1 | inactive
COc1ccccc1NS(=O)(=O)c1cccc(NC(=O)Nc2cccc(Cl)c2)c1 | 44.7 µM (active)
COc1ccccc1/C=C/C=C1\Oc2c(ccc(O)c2CN(C)C)C1=O | inactive
COc1ccc(/C=C2\C(=O)N(c3c(Cl)cc(Cl)cc3Cl)N=C2NC(=O)c2cccc([N+](=O)[O-])c2)cc1 | 22.4 µM (active)
COCCNc1oc(/C=C/c2cccs2)nc1S(=O)(=O)c1ccccc1 | inactive
COc1cccc(C(=O)COC(=O)CCC(=O)c2ccccc2)c1 | inactive
O=[N+]([O-])c1c(NCCCO)cc(SCc2ccco2)c2nonc12 | 31.6 µM (active)
N=C(NOC(=O)c1ccccc1)C(Cc1ccccc1)C(=O)NOC(=O)c1ccccc1 (stereo unspecified) | 39.8 µM (active)
COC1(OC)C(/C=C/c2ccc(Cl)cc2)C(C#N)(C#N)C1(OC)OC (stereo unspecified) | 31.6 µM (active)
COc1ccc(-c2cc(C(F)(F)F)nc(SCC(=O)Nc3ccc(C(C)=O)cc3)n2)cc1 | 31.6 µM (active)
CCc1ccc(C(=O)c2cc3ccc(O)cc3oc2=O)cc1 | inactive
O[C@@H]1[C@@H]2c3cc4c(cc3CN3CCC(=C[C@@H]1O)[C@H]23)OCO4 | 6.31 µM (active)
Cc1cccc(CN2CCN(C(=O)CCl)CC2)c1 | 35.5 µM (active)
COc1cccc(/C=C2\SC(=S)N(CCCC(=O)N3CCCCC3CCO)C2=O)c1 (stereo unspecified) | 39.8 µM (active)
Cc1cc(C)n(-c2ccc(C(=O)N3CCC(CO)(Cc4ccccc4)CC3)cc2)n1 | inactive
COc1ccc(C2=CC(c3ccccc3Cl)n3nc(-c4ccc(Cl)cc4)nc3N2)cc1 (stereo unspecified) | inactive
O=S(=O)(O)c1ccc(SCc2ccccc2)nc1 | inactive
CC(C)NC(=O)COCc1cc(-c2ccc3c(c2)OCO3)on1 | inactive
Cc1ccccc1OCC(=O)N(Cc1ccco1)c1c(N)n(Cc2ccccc2)c(=O)[nH]c1=O | inactive

Compound | Potency
CCCCCC(=O)N1C[C@@H](n2cc(COC(=O)c3ccccc3)nn2)[C@H](O)C[C@@H]1c1ccc(Cl)cc1 | 31.6 µM (active)
COc1ccc(N2CCN(c3cc(C)c4cccc(C)c4n3)CC2)cc1 | inactive
Cc1cccn2c(=O)c(C=O)c(N3CCCCC3)nc12 | inactive
CC1CCCC(NC(=O)c2ccc3c(SCC(=O)O)c4c(nc3c2)CCC4)C1C (stereo unspecified) | inactive
CCCCCCc1cc2cc(S(=O)(=O)c3ccc(F)cc3)c(=O)oc2cc1O | inactive
COc1cc(/C=C(\C#N)c2nc3ccccc3[nH]2)cc(Cl)c1OCc1ccccc1Cl | inactive
COCCn1c(SC2CCCCC2=O)nnc1-c1ccncc1 (stereo unspecified) | inactive
CCOCCCN=C(S)NCCNc1nc2ccc(C)cc2cc1C#N | inactive
CC(c1ccccc1)N(C)C(=O)CN1CCN(S(=O)(=O)c2ccc3c(c2)OCCCO3)CC1 (stereo unspecified) | inactive
CCc1sc(NC(=O)CN2CCC(C(N)=O)CC2)nc1-c1ccccc1 | inactive
CCOc1ccc(C2C=C(c3cccc(OC)c3)Nc3nnnn32)cc1 (stereo unspecified) | inactive
Cn1c(-c2cc3ccc(OC(=O)C(C)(C)C)cc3oc2=O)nc2ccccc21 | inactive
Cc1nc(N2CCCCCC2)c2ccccc2n1 | inactive
Cc1ccc(NC(=O)C2CC(=O)N(C(C)C)C2)cc1C (stereo unspecified) | inactive
COc1ccc(C(=O)c2sc3nc(-c4ccccc4)ccc3c2N)cc1 | inactive
CCN1CCc2c(sc(NC(=O)Nc3ccc(Cl)c(Cl)c3)c2C(N)=O)C1 | inactive
Cc1ccccc1-n1c2nc(=O)n(C)c(=O)c-2cc2ccccc21 | inactive
COc1ccc2nc(-c3ccco3)c(-c3ccco3)nc2c1 | inactive
O=C(NCc1cccnc1)/C(=C\c1ccc(-c2ccc(Cl)c(Cl)c2)o1)S(=O)(=O)c1ccccc1 | 22.4 µM (active)
COCCNC(=O)c1nn2c(C(F)(F)F)cc(-c3ccccc3)nc2c1Cl | inactive
CN(CC(=O)Nc1cccc(C(F)(F)F)c1)S(=O)(=O)c1ccc2[nH]c3c(c2c1)CCCC3 | 35.5 µM (active)
COc1ccc(C(=O)C2CCCN(C(=O)c3csc(SC)n3)C2)cc1F (stereo unspecified) | inactive
NC(=O)c1nc(-c2ccccc2)c(-c2ccccc2)nc1O | inactive
